The results in this text go back to PubChem BioAssay AID651774 (Broad Institute, 2012).

Measured potencies and affinities stand elsewhere. The source made the active and inactive calls. The rule behind the calls is not given here.

The assay in a line: cytotoxicity in HeLa cells, dose response, cytotoxicity control, cell-based, 24 h, dry powder (AID 651774). To be noted: HeLa viability, CellTiter-Glo ATP luminescence; series mostly up to 35 µM. A general note: ATP-based viability assays read luminescence as a measure of living cells.
As for `O=C(Cc1ccccc1Cl)NC1CCCC1`, the result was inactive.
Turning to `N#Cc1cccc(CC(=O)NC2CCCC2)c1`, the result was inactive.
To `CC(C)c1ccc(CNc2nnn(C)n2)cc1` belongs “inactive”; to `c1ccc(CNc2nn[nH]n2)cc1`, “inactive”.
Take `CCC(C)NC(=O)Cc1ccc(-c2ccccc2)cc1` (stereo not drawn): the outcome was inactive.
In the case of `O=C(Cc1ccc(-c2ccccc2)cc1)Nc1ccccc1` it was “inactive”; in that of `CCn1nnc(NCc2ccc(C(F)(F)F)cc2)n1`, “inactive”.
In the case of `O=C(Cc1ccc(-c2ccncc2)cc1)NC1CCCC1`, the compound was classed as inactive.
To `O=C(Cc1ccc(-c2ccccc2)cc1)NC1CCC1` belongs “inactive”; to `CCn1nnnc1NCc1ccc(N2CCCC2)cc1`, “inactive”; to `O=C(Cc1cccc(OC(F)(F)F)c1)NC1CCCC1`, “inactive”.
In the case of `O=C(Cc1ccc(F)cc1)NC1CCCC1` it was “inactive”; in that of `CN1CCC(NC(=O)Cc2ccc(-c3ccccc3)cc2)CC1`, “inactive”.
Turning to `Cc1ccc(CC(=O)NC2CCCC2)cc1`, the compound was called inactive.
As to `CCn1nnc(NCc2ccc(N3CCCC3)cc2)n1`, the result was inactive.
Turning to `CN(Cc1ccc(N2CCCC2)cc1)c1nnn(C)n1`, the result was inactive.
On to `O=C(Cc1ccccc1OC(F)(F)F)NC1CCCC1`, for which the compound was called inactive.
In the case of `CN(C)C(=O)Cc1ccc(-c2ccccc2)cc1`, the result was inactive.
`CC(C(=O)NC1CCCC1)c1ccc(-c2ccccc2)cc1` (stereo not drawn): the compound was called inactive.
On to `O=C(Cc1ccc(-c2ccccc2)cc1)N1CCC(F)(F)CC1`, for which the compound was called inactive.
In the case of `COc1ccccc1CC(=O)NC1CCCC1` it was “inactive”; in that of `COc1cccc(CC(=O)NC2CCCC2)c1`, “inactive”.
For the compound `O=C(Cc1ccc(-c2cccnc2)cc1)NC1CCCC1`, the compound was called inactive.
For `O=C(Cc1ccc(-c2ccccc2)cc1)N1CC(F)(F)C1`, the result was inactive.
Take `O=C(Nc1nnc(-c2ccc3c(c2)OCCO3)o1)C1CCCCC1`: the result was inactive.
To `O=C(O)Cc1ccc(-c2ccccc2)cc1` belongs “inactive”; to `CCNC(=O)Cc1ccc(-c2ccccc2)cc1`, “inactive”.
For `Cn1nnnc1NCc1ccc(N2CCCC2)cc1`, the compound was called inactive.
